# Assay results published in article PMC8384837, “Expanding the binding specificity for RNA recognition by a PUF domain”.
# Where a chain is given by its changes, count along the chain named.
# Tests used:
# Assay in all cases: yeast three-hybrid, YBZ-1, SC-Leu-His + 0.5 mM 3-AT, 4 days
# Conditions in all cases: tags: N-Gal4 AD-HA kept; label: inside an RPR1-promoter hybrid RNA with tandem MS2 sites; ssRNA
# PUM1 PUF domain R6-TFE = molecular target: T1, PUM1 PUF domain R6-TFE (Homo sapiens, UniProt Q14671 828-1176, N1043T;Y1044F;Q1047E)
# T1 sequence: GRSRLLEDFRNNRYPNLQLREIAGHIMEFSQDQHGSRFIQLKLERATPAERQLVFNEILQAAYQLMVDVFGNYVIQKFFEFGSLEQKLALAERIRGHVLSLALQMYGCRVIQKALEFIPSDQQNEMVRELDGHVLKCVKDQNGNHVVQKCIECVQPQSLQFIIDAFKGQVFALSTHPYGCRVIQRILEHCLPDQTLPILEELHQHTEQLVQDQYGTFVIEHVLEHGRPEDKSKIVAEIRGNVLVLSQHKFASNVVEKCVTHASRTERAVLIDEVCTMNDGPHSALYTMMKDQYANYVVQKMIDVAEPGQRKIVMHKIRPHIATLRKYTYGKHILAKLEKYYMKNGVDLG
# Method in brief: (§1)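 Matching RNA elements and Pumilio-1 PUF domain libraries, randomized at the three base-contacting residues of every repeat, were co-expressed from a centromeric plasmid in strain YBZ-1 (LexA–MS2 coat fusion, HIS3 reporter). The repeat regions were PCR-amplified and Illumina-sequenced from cells grown four days on SC-Leu (input) or SC-Leu-His + 0.5 mM 3-AT (selection). The interaction score is the log change in variant frequency from input to selection. It is computed in log2, with a pseudocount of 1 for absent variants.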
# PUM1 PUF domain R3-RGG = PUM1 PUF domain R3-RGG (Homo sapiens, UniProt Q14671 828-1176, C935R;R936G;Q939G)
# Method in brief: as §1
# PUM1 PUF domain R6-GLR = molecular target: T2, PUM1 PUF domain R6-GLR (Homo sapiens, UniProt Q14671 828-1176, N1043G;Y1044L;Q1047R)
# T2 sequence: T1 sequence with T216G, F217L, E220R
# Method in brief: as §1
# PUM1 PUF domain R6-CWS = molecular target: T3, PUM1 PUF domain R6-CWS (Homo sapiens, UniProt Q14671 828-1176, N1043C;Y1044W;Q1047S)
# T3 sequence: T1 sequence with T216C, F217W, E220S
# Method in brief: as §1
# PUM1 PUF domain R6-VFY = molecular target: T4, PUM1 PUF domain R6-VFY (Homo sapiens, UniProt Q14671 828-1176, N1043V;Y1044F;Q1047Y)
# T4 sequence: T1 sequence with T216V, E220Y
# Method in brief: as §1
# PUM1 PUF domain R7-KPI = PUM1 PUF domain R7-KPI (Homo sapiens, UniProt Q14671 828-1176, S1079K;N1080P;E1083I)
# Method in brief: as §1
# PUM1 PUF domain R7-LFG = PUM1 PUF domain R7-LFG (Homo sapiens, UniProt Q14671 828-1176, S1079L;N1080F;E1083G)
# Method in brief: as §1
# PUM1 PUF domain R7-EPA = PUM1 PUF domain R7-EPA (Homo sapiens, UniProt Q14671 828-1176, S1079E;N1080P;E1083A)
# Method in brief: as §1
# PUM1 PUF domain R8-VRR = PUM1 PUF domain R8-VRR (Homo sapiens, UniProt Q14671 828-1176, N1122V;Y1123R;Q1126R)
# Method in brief: as §1
# PUM1 PUF domain R1-KLV = PUM1 PUF domain R1-KLV (Homo sapiens, UniProt Q14671 828-1176, S863K;R864L;Q867V)
# Method in brief: as §1
# PUM1 PUF domain R4-WSY = PUM1 PUF domain R4-WSY (Homo sapiens, UniProt Q14671 828-1176, N971W;H972S;Q975Y)
# Method in brief: as §1
# PUM1 PUF domain R4-DWC = PUM1 PUF domain R4-DWC (Homo sapiens, UniProt Q14671 828-1176, N971D;H972W;Q975C)
# Method in brief: as §1
sequence,measurement,setting,value
GGCUAGAACUAGUGGAUCCCCCGGCGCCCGGCGGCUCGAGCCCGGGUAAGUGGAAAUAGUCUGCAUGCCGCCGGGCGCCAUGCCUGCAGGUCGACUCUAGAAAACAUG,binding signal,PUM1 PUF domain R6-TFE,3.07 log2 enrichment (interaction score)
GGCUAGAACUAGUGGAUCCCCCGGCGCCCGGCGGCUCGAGCCCGGGUAAGUGUAAUUAGUCUGCAUGCCGCCGGGCGCCAUGCCUGCAGGUCGACUCUAGAAAACAUG,binding signal,PUM1 PUF domain R3-RGG,2.13 log2 enrichment (interaction score)
GGCUAGAACUAGUGGAUCCCCCGGCGCCCGGCGGCUCGAGCCCGGGUAAGUGCAAAUAGUCUGCAUGCCGCCGGGCGCCAUGCCUGCAGGUCGACUCUAGAAAACAUG,binding signal,PUM1 PUF domain R6-GLR,3.46 log2 enrichment (interaction score)
GGCUAGAACUAGUGGAUCCCCCGGCGCCCGGCGGCUCGAGCCCGGGUAAGUGAAAAUAGUCUGCAUGCCGCCGGGCGCCAUGCCUGCAGGUCGACUCUAGAAAACAUG,binding signal,PUM1 PUF domain R6-CWS,5.26 log2 enrichment (interaction score)
same,binding signal,PUM1 PUF domain R6-VFY,6.28 log2 enrichment (interaction score)
GGCUAGAACUAGUGGAUCCCCCGGCGCCCGGCGGCUCGAGCCCGGGUAAGUCUAAAUAGUCUGCAUGCCGCCGGGCGCCAUGCCUGCAGGUCGACUCUAGAAAACAUG,binding signal,PUM1 PUF domain R7-KPI,3.61 log2 enrichment (interaction score)
same,binding signal,PUM1 PUF domain R7-LFG,3.01 log2 enrichment (interaction score)
same,binding signal,PUM1 PUF domain R7-EPA,4.81 log2 enrichment (interaction score)
GGCUAGAACUAGUGGAUCCCCCGGCGCCCGGCGGCUCGAGCCCGGGUAAGCGUAAAUAGUCUGCAUGCCGCCGGGCGCCAUGCCUGCAGGUCGACUCUAGAAAACAUG,binding signal,PUM1 PUF domain R8-VRR,2.81 log2 enrichment (interaction score)
GGCUAGAACUAGUGGAUCCCCCGGCGCCCGGCGGCUCGAGCCCGGGUAAGUGUAAAUGGUCUGCAUGCCGCCGGGCGCCAUGCCUGCAGGUCGACUCUAGAAAACAUG,binding signal,PUM1 PUF domain R1-KLV,3.18 log2 enrichment (interaction score)
GGCUAGAACUAGUGGAUCCCCCGGCGCCCGGCGGCUCGAGCCCGGGUAAGUGUAUAUAGUCUGCAUGCCGCCGGGCGCCAUGCCUGCAGGUCGACUCUAGAAAACAUG,binding signal,PUM1 PUF domain R4-WSY,3.41 log2 enrichment (interaction score)
same,binding signal,PUM1 PUF domain R4-DWC,2.64 log2 enrichment (interaction score)
GGCUAGAACUAGUGGAUCCCCCGGCGCCCGGCGGCUCGAGCCCGGGUAAGUGUACAUAGUCUGCAUGCCGCCGGGCGCCAUGCCUGCAGGUCGACUCUAGAAAACAUG,binding signal,PUM1 PUF domain R4-DWC,2.72 log2 enrichment (interaction score)
